Out of some 76,000 compounds screened, about 1,900 (2.5%) were called active. Entries that show only a call come without a potency. About 5% were inconclusive and are not listed. Calls come from the whole dose curve; as a rule, active = well fitted inhibition curve with a large enough effect; inconclusive = small, poorly fitted or top-dose-only effect; inactive = flat fitted curve, though single readings scatter. Only a selection was taken, and actives are over-represented in it overall.

The assay deals with Luciferin 4-monooxygenase (Photinus pyralis) (UniProt P08659). Put plainly: Firefly luciferase inhibition profiling of diverse chemical library using quantitative high-throughput screening. Note: nearly all actives have a fitted effect of over 65% in size. The settings on record: purified P. pyralis luciferase, luminescence, biochemical; series mostly up to 115 µM. From the text: Firefly (Photinus pyralis) luciferase is one of the most commonly used transcriptional reporters for a number of reasons. It is considered one of the more dynamically responsive reporters - that is, responsive to changes in reporter transcription - as it requires no post-translational modifications and is enzymatically active directly after protein synthesis (Wood, 1998). Additionally, the half-life of the luciferase protein is short relative to other reporter-gene products (Wood, 1995). Whereas reporters with long half-lives potentially allow for increased signal due to accumulation of reporter-gene product, once accumulated in the cell, dynamic changes in reporter-gene expression may be difficult to detect(Fan and Wood, 2007; Almond et al., 2004). It has been shown that wild-type P. pyralis luciferase has a half-life of approximately four hours in mammalian cells (Thompson et al., 1991). Firefly luciferase reporter-gene assays are also generally considered one of the most sensitive assay types (Wood, 1995; Wood, 1998). Although light produced in a bioluminescence reaction is of lower intensity than that produced during fluorescence emission, this is offset by little to no background light inherent to luminescent assays. Thus the luciferase reporter can be expressed at much lower levels than fluorescent proteins while still providing robust signal. However, it was initially observed, in 1991, by Thompson et al., that compounds that resemble the substrates of firefly luciferase (FLuc) can act as competitive inhibitors of the enzyme, and that these compounds, upon interaction with luciferase in the cell, can actually stabilize the protein and increase its half-life. Accumulated intracellular FLuc protein can be measured as an increase in luminescence signal, upon addition of detection reagents (which contain high concentrations of FLuc substrates) commonly used in high-throughput screening. In cell-based reporter gene assays that use FLuc as the reporter gene to quantitate the potential influence of a given compound against the target biology, this apparent increase in luminescence can mistakenly be interpreted as identification of a compound that is active against the target of interest. FLuc inhibitory compounds that stabilize the FLuc protein will give an identical read-out, making it difficult to distinguish compounds that are active against the target from those active against FLuc. In summary, the results generated here constitutes a valuable resource for the scientific community and provides insight on identifying compounds with inhibitory activity for the commonly-used reporter, firefly luciferase. References: -Almond, B., Zdanovsky, A., Zdanovskaia, M., Ma, D., Stecha, P., Paguio, A., Garvin, D., and Wood, K. (2004). Introducing the Rapid Response Reporter Vectors. Promega Notes 87, 18-22. -Fan, F., and Wood, K.V. (2007). Bioluminescent assays for high-throughput screening. Assay Drug Dev Technol 5, 127-136. -Thompson, J.F., Hayes, L.S., and Lloyd, D.B. (1991). Modulation of firefly luciferase stability and impact on studies of gene regulation. Gene 103, 171-177. -Wood, K.V. (1998). The chemistry of bioluminescent reporter assays. Promega Notes 65, 14-20. -Wood, K.V. (1995). Marker proteins for gene expression. Curr Opin Biotechnol 6, 50-58.
Sequence of Luciferin 4-monooxygenase (Photinus pyralis) (P08659 whole entry, looked up): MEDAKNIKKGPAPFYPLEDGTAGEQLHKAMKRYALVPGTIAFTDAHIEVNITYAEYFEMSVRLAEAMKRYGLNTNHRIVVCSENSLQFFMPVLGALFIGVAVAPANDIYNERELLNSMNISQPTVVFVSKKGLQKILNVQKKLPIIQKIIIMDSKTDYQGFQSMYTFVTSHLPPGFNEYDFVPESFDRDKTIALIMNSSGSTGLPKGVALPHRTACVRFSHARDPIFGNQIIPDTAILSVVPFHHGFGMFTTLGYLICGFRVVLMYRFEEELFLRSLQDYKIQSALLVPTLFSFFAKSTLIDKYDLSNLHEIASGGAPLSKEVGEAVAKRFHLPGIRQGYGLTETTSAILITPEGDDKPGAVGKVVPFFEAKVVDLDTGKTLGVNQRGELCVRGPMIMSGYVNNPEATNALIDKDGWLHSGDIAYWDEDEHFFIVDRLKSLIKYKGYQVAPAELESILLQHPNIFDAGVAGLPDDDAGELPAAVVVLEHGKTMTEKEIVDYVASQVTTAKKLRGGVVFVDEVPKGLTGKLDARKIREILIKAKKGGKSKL
Reagents: 50mM Tris acetate, pH 7.5; 10mM Mg acetate; 10uM D-luciferin (Sigma #L9504); 10uM ATP; 0.01% Tween-20; 0.05% BSA; 10nM P. pyralis luciferase (Sigma #L9506) Control compounds used were two known firefly luciferase inhibitors (compounds (2) and (5) in Auld et al., 2010), and DMSO. Assay Summary: Three microliters containing firefly luciferase substrates in buffer (final concentrations: 50mM Tris acetate, pH 7.5, 10mM Mg acetate, 0.01% Tween-20, 0.05% BSA, 10uM D-luciferin, and 10uM ATP) are dispensed into each well of a Greiner white, solid-bottom 1536-well format plate using a flying reagent dispenser (FRD). […]
Take `Cc1c(Cl)cccc1NC(=O)N1C[C@@H](F)C[C@H]1C(=O)N1CCc2ccccc2C1`: the Potency result is “inactive”. `CN(C)c1ccc(NC(=O)COc2ccc(-c3nnc4n3CCCC4)cc2)cc1`: the Potency result was “inactive”. As for `CC(C)COc1cc(=O)n2c(c1C(=O)NCCCN1CCOCC1)CCCCC2`, the Potency result is “inactive”. Then `COc1ccc(F)cc1CN1CCCC(CO)(CC2CC2)C1` (stereo not drawn), with “inactive”; and `O=C(NCc1c[nH]c2ncccc12)c1ccccn1`, with “inactive”. `COc1ccc(CNC(=O)C[C@@H]2CCNC[C@@H]2Cc2cc(-c3ccc(C(C)(C)C)cc3)on2)cc1OC`: the Potency entry is “inactive”. Take `Cc1ccc(S(=O)(=O)N2CCC(CCC(=O)NCc3ccccc3)CC2)cc1`: the Potency entry was “inactive”. The result for `Cc1ccc(C2Cn3nnc(C(=O)N4CCC(C(=O)Nc5ccc(Cl)cc5)CC4)c3CO2)cc1` (stereo not drawn) reads 15.8 µM (active). For `O=C(c1ccccc1C1CCNC1)N1CCC(Nc2ncccn2)CC1` (stereo not drawn), the Potency result is “inactive”. Then `CCOC(=O)C1CCN(C(=O)c2cccc3c2CCN3C(=O)Nc2ccccc2)CC1`, with 5.62 µM (active); and `O=C([C@@H]1C[C@H](F)CN1C(=O)c1ccccc1OC(F)(F)F)N1CCCCC1`, with “inactive”.

Regarding `CC(C)(C)c1ccnc(N[C@H]2CO[C@H]3[C@@H]2OC[C@@H]3NC(=O)CC2(CC(=O)O)CCCC2)n1`, the Potency result is “inactive”. With `COc1ccccc1N1CCN(C(=O)Cn2c(N3CCc4ccccc4C3)nc(C)cc2=O)CC1`, the Potency entry is “inactive”. Then `COc1ccc(-c2cc(N3CCC(NC(=O)c4cccc(C)c4)CC3)n[nH]2)cc1`, with “inactive”; and `COc1ccc(CN2CCc3oc(C)c(C(=O)NC(C)Cn4ccc(C)n4)c3C2)cc1` (stereo not drawn), with “inactive”; and `CCNC(=O)O[C@@H]1CO[C@H]2[C@@H]1OC[C@@H]2NC(=S)Nc1cccc2ccccc12`, with “inactive”.

`COc1ccc(C2Cn3nnc(C(=O)N4CCN(C(=O)c5ccc(C)cc5C)CC4)c3CO2)cc1` (stereo not drawn): the Potency result was “inactive”.

With `CCCNC(=O)N(C1CCOCC1)C1CCN(C(=O)c2ccncc2)CC1`, the Potency entry is “inactive”. The result for `COC(=O)c1ccccc1NC(=O)Cn1nc2n(c1=O)CCCCC2` reads “inactive”; that for `COCCc1noc(-c2ccc(NC(C)c3ncccc3C)nc2)n1` (stereo not drawn), 31.6 µM (active). The result for `COc1ccc(-c2nccc3c(=O)cc(N(C)c4ccccc4)oc23)cn1` reads “inactive”; that for `CN1C(=O)CO[C@H]2CN(C(=O)c3ccccc3)C[C@H]21`, “inactive”; that for `CN(C)C(C(=O)N1CCC(OCc2cccnc2)CC1)c1cccc(F)c1` (stereo not drawn), “inactive”. Consider `CN1N=C(C(=O)N2CCC(CCC(=O)Nc3ccc4c(c3)OCCO4)CC2)CCC1=O`, for which the Potency entry was “inactive”. Then `COc1ccc(C(=O)NCc2nnc3ccc(-c4ccc(C)cc4)nn23)cc1F`, with “inactive”; and `CN(C)CCN(C)c1ccc(-c2nc(-c3ccccc3F)no2)cn1`, with 15.8 µM (active). Then `COCCNC(=O)[C@@H]1C[C@H](Oc2cccnc2)CN1C(=O)c1ccc(OC)nc1OC`, with “inactive”. Then `O=C1CN(Cc2ccc(-c3ccccc3)cc2)CCN1c1cc(Cl)ncn1`, with “inactive”. As to `O=C([C@@H]1C[C@H](Oc2ccccc2)CN1C(=O)CN1CCCCCC1)N1CCCC1`, the Potency entry is “inactive”.

Take `COc1ncccc1-c1cc(-c2cn[nH]c2)c2cncn2c1`: the Potency entry is “inactive”. Then `O=[N+]([O-])c1cccc(-c2noc([C@@H]3C[C@@H](O)CN3Cc3cccc(OC(F)(F)F)c3)n2)c1`, with “inactive”. Consider `CC(C)(C)c1ccc(N2C(=O)[C@@H]3C[C@@H](NC(=O)[C@@H](O)c4ccccc4)CCN3C2=O)cc1`, for which the Potency was 35.5 µM (active).

Regarding `Cc1ccc(C(=O)N2CCN(C(=O)c3nnn4c3COC(c3ccccc3)C4)CC2)cc1` (stereo not drawn), the Potency entry was “inactive”. Then `CC1(NC(=O)C2CC2)CN(c2ccc(OC(F)(F)F)cc2)C1`, with “inactive”; and `C[S+](=O)([O-])CCn1ncc2cc(OCc3cccc(-c4ccccc4)c3)ccc21`, with 14.1 µM (active). Then `Cc1nn(Cc2ccccc2)c(C)c1[C@@H]1C=C[C@@H](NC(=O)NC(C)C)C1`, with “inactive”; and `COc1ccc(-c2ccc3ncc(Nc4ccc(C(F)(F)F)cc4)n3n2)cn1`, with “inactive”.

With `O=C(C[C@@H]1CCNC[C@@H]1Cc1cc(CSc2ccccc2)on1)NCc1ccc2c(c1)OCO2`, the Potency result was “inactive”. `c1cc(-c2nc3ccncc3[nH]2)ccn1`: the Potency entry is “inactive”.

As for `CCC(C(=O)Nc1ccc2c(c1)CN(Cc1cc(F)cc(F)c1)C(=O)CO2)c1ccccc1` (stereo not drawn), the Potency entry was “inactive”. Take `O=C(NC1CC1)[C@@H]1C[C@H](Oc2cccnc2)CN1C(=O)C1CCC1`: the Potency result was “inactive”. Then `CN(C)C[C@@H]1CN(Cc2ccccn2)C[C@H]1NC(=O)c1ccc2cc[nH]c2c1`, with “inactive”; and `COc1ccc(CN2C(=O)CO[C@H](c3ccc(NC(=O)c4ccccc4OC)cc3)[C@H]2CO)cc1`, with “inactive”; and `O=C(NCc1ccc(F)c(Cl)c1)C1CCN(C(=O)c2ncn3c2COC(c2ccccc2)C3)CC1` (stereo not drawn), with 11.2 µM (active). For the compound `Cc1ocnc1C(=O)N1CCc2nc(N)nc(N3CC[C@H](O)C3)c2CC1`, the Potency entry was “inactive”.

With `Cc1cccnc1C(=O)N[C@@H]1CN(c2ncccn2)C[C@H]1CO`, the Potency entry is “inactive”.

Take `O=C(c1ccc(-c2ccc(N3CCCCC3)nc2)cc1)N1CCOCC1`: the Potency is 35.5 µM (active). In the case of `Cc1ccc(C2Cn3nnc(C(=O)N4CCC(C(=O)NCCc5ccccc5)CC4)c3CO2)cc1` (stereo not drawn), the Potency is 12.6 µM (active).

The values are drawn from PubChem BioAssay AID1347043 (National Center for Advancing Translational Sciences (NCATS), 2019).
